According to the supplement of paper PMC9948646:

system: gramicidin D channels in DC22:1PC lipid vesicles (bilayer-modifying potency); test: initial Tl+ fluorescence quench rate relative to no-drug control (NormRate, gramicidin monomer-dimer shift) (ratio (fold of control)); higher = stronger bilayer-modifying effect (equilibrium shifted toward conducting dimers), active = 1.5 or more; conditions: 10 µM; lipid concentration 50 µM; temperature: 25 °C
Method: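 Stopped-flow fluorescence quench assay: ANTS-loaded DC22:1PC large unilamellar vesicles doped with gramicidin D (1:2000), 50 µM lipid, equilibrated 10 min with 10 µM drug (0.1% DMSO), mixed with Tl+ quench buffer at 25°C. Initial quench rate (Tl+ influx) was fitted with a modified stretched exponential and normalised to the no-drug control rate (NormRate); duplicates from two independent LUV preparations (triplicates for 7 drugs).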

Initial Tl+ fluorescence quench rate, inactive:
Cc1cc(C(=O)Nc2cnn(Cc3ccc(Cl)cc3Cl)c2)no1 1.1
O=C(NC1=NCCS1)c1sc2cc(F)ccc2c1Cl 1.06
O=C(Nc1ccc2c(c1)B(O)OC2)c1ccccc1C(F)(F)F 1.06
CC(C)(C)c1ccc(N[C@@H]2CCCC[C@H]2NC(=O)c2ccco2)cc1 1.36
O=C(Nc1ccc(N2CCNCC2)nc1)c1oc(-c2ccccc2)nc1C(F)(F)F 1.47
COc1cc(Br)cc2cc(C(=O)Nc3cccc(C(F)(F)F)c3)c(=O)oc12 1.05
CCc1ccc([C@@H](NCc2nc(N)nc(N(C)C)n2)C(C)C)cc1 1.08
CCOc1ccccc1C(=O)Nc1cccc(-c2nc3ncccn3c2C)c1 1.48
O=C(c1ccco1)N(CCCn1ccnc1)c1nc2c(Cl)cccc2s1 1.24
O=C(Nc1cnc2ccccc2c1)c1cccc(-n2cnnn2)c1 1.26
Cc1cc(OCC(=O)NCc2ccccc2)c2cc(Br)ccc2n1 1.45
O=C(Nc1nnc(S)s1)c1cc(Br)ccc1Cl 1.2
CC(=O)NC[C@H]1CN(c2ccc(-c3ccc(CO)cc3)c(F)c2)C(=O)O1 1.22
CC(=O)N1CCc2cc3nc(C)cc(C)c3cc21 1.09
COc1cccc(-c2cc3c(Nc4cccnc4)nccc3[nH]2)c1 1.5
O=C(Nc1c(O)cccc1-c1nc2c(C(=O)O)cccc2o1)c1cc(-c2ccccc2)on1 1.35
Cc1cc(Nc2ccncc2)n2nc(C)c(-c3ccccc3Cl)c2n1 1.03
CC(=O)NC[C@H]1CN(c2ccc(-c3ccc(CNCc4cn[nH]n4)cc3)c(F)c2)C(=O)O1 1.37
CS(=O)(=O)Cc1nc2ccccc2oc1=O 1.08
c1ccc(-c2cc(N3CCCCC3)c3ccccc3n2)nc1 1.08
CCC(=O)Nc1ccccc1C(=O)Nc1ccccn1 1.12
Cc1ccc2[nH]c([C@H]3CCCNC3)c(-c3ccncc3)c2c1 1.42
CCc1ccc(S(=O)(=O)Nc2cc(CN3CCN(CCC(C)C)CC3)ccc2C)cc1 1.29
NS(=O)(=O)c1cncc(-c2ccc3nccc(-c4cn[nH]c4)c3n2)c1 1.18
c1coc(CNc2nc(N3CCCCC3)nc3ccccc23)c1 1.02
CC(C)(C)n1nc(-c2ccccc2)c2c(N)ncnc21 1.03

Initial Tl+ fluorescence quench rate, active:
C[C@H](c1ccc2c(c1)CCCC2)N(C)c1ncc2c(N)nc(N)nc2n1 2.15
Cc1ccc(C(=O)Nc2ccc(S(=O)(=O)O)c3cc(S(=O)(=O)O)cc(S(=O)(=O)O)c23)cc1NC(=O)c1cccc(NC(=O)Nc2cccc(C(=O)Nc3cc(C(=O)Nc4ccc(S(=O)(=O)O)c5cc(S(=O)(=O)O)cc(S(=O)(=O)O)c45)ccc3C)c2)c1 2.56
CN1CCC(NCc2cccc(-c3ccc(S(=O)(=O)NCc4ccccc4)cc3)c2)CC1 1.94
CCCS(=O)(=O)N1CCC(CO)(Cc2ccccc2C(F)(F)F)CC1 1.62
C[C@@H](c1cc(Cl)cc(Cl)c1)N(C)c1ncc2c(N)nc(N)nc2n1 2.71
Cn1ccnc1CNCCS(=O)(=O)c1cccc(Nc2ccc(-c3cccc(F)c3)cn2)c1 2.38
Nc1ccc2ncnc(Nc3ccc(OCc4cccc(F)c4)c(Cl)c3)c2c1 2.58
CS(=O)(=O)N1CCC(CCn2nc(Cc3cccc4ccccc34)c3c(N)ncnc32)CC1 1.95
Nc1nc2ccc(-c3cncc(Oc4ccc(F)cc4)c3)cc2[nH]1 1.85
COC(=O)c1c(NC(=O)c2c(F)c(F)c(F)c(F)c2F)sc2c1CCCCC2 1.72
CC[C@@H]([C@H](C)O)n1ncn(-c2ccc(N3CCN(c4ccc(OC[C@@H]5CO[C@@](Cn6cncn6)(c6ccc(F)cc6F)C5)cc4)CC3)cc2)c1=O 7.69
CCCCCCCCCCCCCCCCOP(=O)([O-])OCC[N+](C)(C)C 2.31
CN1CCC[C@H]1CCO[C@](C)(c1ccccc1)c1ccc(Cl)cc1 2.33
CC(C)(C)OC(=O)N1CCC(Cn2nc(-c3cnc4ccccc4c3)c3c(N)ncnc32)CC1 1.57
